{"source": "PubChem BioAssay (NCATS)", "key": {"[1]": {"biological_target": "Aldehyde dehydrogenase, mitochondrial (Homo sapiens) (UniProt P05091)", "assay": "qHTS for Inhibitors of the Aldehyde Dehydrogenase Family (ALDH2) Primary screen (AID 2061308); note: nearly all actives have a fitted effect of over 55% in size"}, "[2]": {"biological_target": "Retinaldehyde dehydrogenase 3 (Homo sapiens) (UniProt P47895)", "assay": "qHTS for Inhibitors of the Aldehyde Dehydrogenase Family (ALDH1A3) Primary screen (AID 2061315)"}}, "note": "Records with an inconclusive call do not appear. A call without a number means that no potency is given here. The source made the active and inactive calls. Calls come from the whole dose curve; as a rule, active = well fitted curve in the direction sought with a large enough effect; inconclusive = small, poorly fitted or top-dose-only effect, or another doubt; inactive = no such curve, though single readings can be large; an effect the other way counts as inactive or inconclusive.", "data": [{"compound": "Cc1ccnc(NC(=S)N2CCN(c3cc(C(F)(F)F)cc(C(F)(F)F)c3)CC2)c1", "values": [{"measurement": "Potency", "setting": "[1]", "result": "inactive"}, {"measurement": "Potency", "setting": "[2]", "result": "inactive"}]}, {"compound": "Cc1ccc(-c2cc(C(=O)Nc3ccc(Cl)cc3)c3ccccc3n2)cc1C", "values": [{"measurement": "Potency", "setting": "[1]", "result": "inactive"}, {"measurement": "Potency", "setting": "[2]", "result": "inactive"}]}, {"compound": "C=C1CC2OC(=O)C(=C)C2C(OC(=O)/C(C)=C\\C)CC2(C)OC1=CC2=O", "note": "(centres undefined)", "values": [{"measurement": "Potency", "setting": "[1]", "result": "inactive"}, {"measurement": "Potency", "setting": "[2]", "result": "inactive"}]}, {"compound": "CCOc1ccccc1CNc1ncnc2ccc(-c3c(C)noc3C)cc12", "values": [{"measurement": "Potency", "setting": "[1]", "result": "inactive"}, {"measurement": "Potency", "setting": "[2]", "result": "inactive"}]}, {"compound": "COC(=O)c1ccc(NC(=O)c2nc3ccccc3n(C)c2=O)cc1", "values": [{"measurement": "Potency", "setting": "[1]", "result": "inactive"}, {"measurement": "Potency", "setting": "[2]", "result": "inactive"}]}, {"compound": "O=C(NCCc1nc2ccccc2n1CCOc1cccc([N+](=O)[O-])c1)C1CCCCC1", "values": [{"measurement": "Potency", "setting": "[1]", "result": "inactive"}, {"measurement": "Potency", "setting": "[2]", "result": "inactive"}]}, {"compound": "O=C1CCCC2=C1C(c1[nH]ncc1Cl)N=C(Nc1nc3ccc(Cl)cc3o1)N2", "note": "(centres undefined)", "values": [{"measurement": "Potency", "setting": "[1]", "result": "inactive"}, {"measurement": "Potency", "setting": "[2]", "result": "inactive"}]}, {"compound": "COc1ccc(CNc2ccc(S(=O)(=O)Nc3nccs3)cc2)c(O)c1", "values": [{"measurement": "Potency", "setting": "[1]", "result": "inactive"}, {"measurement": "Potency", "setting": "[2]", "result": "inactive"}]}, {"compound": "COc1nccc(-c2nc(Nc3ccc(F)c(F)c3)c3ccccc3n2)c1OC", "values": [{"measurement": "Potency", "setting": "[1]", "result": "inactive"}, {"measurement": "Potency", "setting": "[2]", "result": "inactive"}]}, {"compound": "CC(=O)NC(c1cccs1)c1cc(F)c2cccnc2c1O", "note": "(centres undefined)", "values": [{"measurement": "Potency", "setting": "[1]", "result": "inactive"}, {"measurement": "Potency", "setting": "[2]", "result": "inactive"}]}, {"compound": "COc1ccc(Nc2nc(-c3ccncc3)nc3ccccc23)cc1F", "values": [{"measurement": "Potency", "setting": "[1]", "result": "inactive"}, {"measurement": "Potency", "setting": "[2]", "result": "inactive"}]}, {"compound": "Cc1ccc(NC(=O)c2ccc(-c3nc4ccccc4[nH]3)cc2)cc1Br", "values": [{"measurement": "Potency", "setting": "[1]", "result": "inactive"}, {"measurement": "Potency", "setting": "[2]", "result": "inactive"}]}, {"compound": "O=C(NCCc1nc2ccccc2[nH]1)C1CCCCC1", "values": [{"measurement": "Potency", "setting": "[1]", "result": "inactive"}, {"measurement": "Potency", "setting": "[2]", "result": "inactive"}]}, {"compound": "N#Cc1nc(-c2cccc3ccccc23)oc1NC1CNC1", "values": [{"measurement": "Potency", "setting": "[1]", "result": "inactive"}, {"measurement": "Potency", "setting": "[2]", "result": "inactive"}]}, {"compound": "COc1ccc(OC)c(C2=Nn3c(nnc3-c3cccc(OC)c3OC)SC2)c1", "values": [{"measurement": "Potency", "setting": "[1]", "result": "inactive"}, {"measurement": "Potency", "setting": "[2]", "result": "inactive"}]}, {"compound": "Cc1nc2ccc(Nc3nc(-c4ccncc4)nc4ccccc34)cc2s1", "values": [{"measurement": "Potency", "setting": "[1]", "result": "inactive"}, {"measurement": "Potency", "setting": "[2]", "result": "inactive"}]}, {"compound": "O=C(Nc1ccc(Oc2ccccc2)cc1)Nc1nnc(-c2ccncc2)s1", "values": [{"measurement": "Potency", "setting": "[1]", "result": "inactive"}, {"measurement": "Potency", "setting": "[2]", "result": "inactive"}]}, {"compound": "O=C(CNC(=O)c1ccc2n[nH]nc2c1)OC(C(=O)Nc1cc(C(F)(F)F)ccc1Cl)c1ccccc1", "note": "(centres undefined)", "values": [{"measurement": "Potency", "setting": "[1]", "result": "inactive"}, {"measurement": "Potency", "setting": "[2]", "result": "inactive"}]}, {"compound": "CC(=O)O[C@@H]1CC2C(C)(C)C(=O)C=C[C@]2(C)C2CC[C@@]3(C)[C@H](c4ccoc4)OC(=O)[C@H]4O[C@]43[C@@]21C", "note": "(some centres undefined)", "values": [{"measurement": "Potency", "setting": "[1]", "result": "inactive"}, {"measurement": "Potency", "setting": "[2]", "result": "inactive"}]}, {"compound": "COc1cc(N2CCN(C(=S)Nc3cc(C)cc(C)n3)CC2)cc(C(F)(F)F)c1", "values": [{"measurement": "Potency", "setting": "[1]", "result": "inactive"}, {"measurement": "Potency", "setting": "[2]", "result": "inactive"}]}, {"compound": "O=C(O)c1ccc2c(c1)C(=O)N([C@H](Cc1ccc(-c3ccccc3)cc1)C(=O)O)C2=O", "values": [{"measurement": "Potency", "setting": "[1]", "result": "inactive"}, {"measurement": "Potency", "setting": "[2]", "result": "inactive"}]}, {"compound": "Cc1ccc(S(=O)(=O)Nc2cc(F)c(F)cc2C(=O)Nc2nc(-c3ccccc3)cs2)cc1", "values": [{"measurement": "Potency", "setting": "[1]", "result": "inactive"}, {"measurement": "Potency", "setting": "[2]", "result": "inactive"}]}, {"compound": "COc1ccc(Cn2ncc3c4sc(C)cc4n(C)c3c2=O)cc1", "values": [{"measurement": "Potency", "setting": "[1]", "result": "inactive"}, {"measurement": "Potency", "setting": "[2]", "result": "inactive"}]}, {"compound": "CN(C)[S+](=O)([O-])c1ccc(-c2ccc(=O)n(CC(=O)NCCc3ccccc3)n2)cc1", "values": [{"measurement": "Potency", "setting": "[1]", "result": "inactive"}, {"measurement": "Potency", "setting": "[2]", "result": "inactive"}]}, {"compound": "Cc1c[nH]c2nccc(Oc3c(F)cc(Nc4cc(Cl)nc(N)n4)cc3F)c12", "values": [{"measurement": "Potency", "setting": "[1]", "result": "inactive"}, {"measurement": "Potency", "setting": "[2]", "result": "inactive"}]}, {"compound": "CC(=O)O[C@@H]1c2c3c(cc(O)c2C(=O)O[C@@H]1C)O[C@@]1(C)[C@@H](O)C[C@H]2C(C)(C)C(=O)C=C[C@]2(C)[C@@H]1C3", "values": [{"measurement": "Potency", "setting": "[1]", "result": "inactive"}, {"measurement": "Potency", "setting": "[2]", "result": "inactive"}]}, {"compound": "O=C(OCC#CCSc1nnc(-c2cccc3ncccc23)o1)c1ccc(F)cc1", "values": [{"measurement": "Potency", "setting": "[1]", "result": "inactive"}, {"measurement": "Potency", "setting": "[2]", "result": "inactive"}]}, {"compound": "FC(F)Oc1ccc(C2=Nn3c(nnc3-c3ccccc3Cl)SC2)cc1OCC1CC1", "values": [{"measurement": "Potency", "setting": "[1]", "result": "inactive"}, {"measurement": "Potency", "setting": "[2]", "result": "inactive"}]}, {"compound": "CCCCNc1nc(C)nc2c1nc(-c1ccccc1)n2CC1CCN(C)CC1", "values": [{"measurement": "Potency", "setting": "[1]", "result": "inactive"}, {"measurement": "Potency", "setting": "[2]", "result": "inactive"}]}, {"compound": "C=C[C@H]1C(O[C@@H]2O[C@H](CO)[C@@H](O)[C@H](O)[C@H]2O)OC=C2C(=O)N3CCc4c([nH]c5ccccc45)[C@H]3C[C@H]21", "note": "(some centres undefined)", "values": [{"measurement": "Potency", "setting": "[1]", "result": "inactive"}, {"measurement": "Potency", "setting": "[2]", "result": "inactive"}]}, {"compound": "CCN(CC)CCCC(C)n1c(-c2ccccc2)nc2c(N3CCOCC3)nc(C)nc21", "note": "(centres undefined)", "values": [{"measurement": "Potency", "setting": "[1]", "result": "inactive"}, {"measurement": "Potency", "setting": "[2]", "result": "inactive"}]}, {"compound": "O=C(/C=C/c1ccc(F)cc1)Nc1cccc([S+](=O)([O-])Nc2ccccc2F)c1", "values": [{"measurement": "Potency", "setting": "[1]", "result": "inactive"}, {"measurement": "Potency", "setting": "[2]", "result": "inactive"}]}, {"compound": "Cc1ccc(NS(=O)(=O)c2ccc3c(c2)N(C)CCO3)cc1C", "values": [{"measurement": "Potency", "setting": "[1]", "result": "inactive"}, {"measurement": "Potency", "setting": "[2]", "result": "inactive"}]}, {"compound": "O=C(Nc1cccc(C(F)(F)F)c1)Nc1nnc(-c2ccncc2)s1", "values": [{"measurement": "Potency", "setting": "[1]", "result": "inactive"}, {"measurement": "Potency", "setting": "[2]", "result": "inactive"}]}, {"compound": "Fc1ccc(-c2ccc(Nc3nc(-c4ccncc4)nc4ccccc34)cc2F)cc1", "values": [{"measurement": "Potency", "setting": "[1]", "result": "inactive"}, {"measurement": "Potency", "setting": "[2]", "result": "inactive"}]}, {"compound": "CCNC(=O)C1CCN(C(=O)C(C)(C)NC(=O)Nc2ccccc2Cl)CC1", "values": [{"measurement": "Potency", "setting": "[1]", "result": "inactive"}, {"measurement": "Potency", "setting": "[2]", "result": "inactive"}]}, {"compound": "Cc1ccc(CC(=O)Nc2nc(-c3ccc4c(c3)CCN4C(=O)c3ccccc3C)c(C)s2)cc1C", "values": [{"measurement": "Potency", "setting": "[1]", "result": "inactive"}, {"measurement": "Potency", "setting": "[2]", "result": "inactive"}]}]}
